# Experimental data: ChEMBL document CHEMBL1961873, “Compounds: GSK PKIS; Assays: Nanosyn kinase panel” (2012)
# Tests used:
# [1] = biological target: T1, Tyrosine-protein kinase receptor TYRO3 (Homo sapiens) (UniProt Q06418); conditions: at 1 µM
# T1 sequence (whole entry): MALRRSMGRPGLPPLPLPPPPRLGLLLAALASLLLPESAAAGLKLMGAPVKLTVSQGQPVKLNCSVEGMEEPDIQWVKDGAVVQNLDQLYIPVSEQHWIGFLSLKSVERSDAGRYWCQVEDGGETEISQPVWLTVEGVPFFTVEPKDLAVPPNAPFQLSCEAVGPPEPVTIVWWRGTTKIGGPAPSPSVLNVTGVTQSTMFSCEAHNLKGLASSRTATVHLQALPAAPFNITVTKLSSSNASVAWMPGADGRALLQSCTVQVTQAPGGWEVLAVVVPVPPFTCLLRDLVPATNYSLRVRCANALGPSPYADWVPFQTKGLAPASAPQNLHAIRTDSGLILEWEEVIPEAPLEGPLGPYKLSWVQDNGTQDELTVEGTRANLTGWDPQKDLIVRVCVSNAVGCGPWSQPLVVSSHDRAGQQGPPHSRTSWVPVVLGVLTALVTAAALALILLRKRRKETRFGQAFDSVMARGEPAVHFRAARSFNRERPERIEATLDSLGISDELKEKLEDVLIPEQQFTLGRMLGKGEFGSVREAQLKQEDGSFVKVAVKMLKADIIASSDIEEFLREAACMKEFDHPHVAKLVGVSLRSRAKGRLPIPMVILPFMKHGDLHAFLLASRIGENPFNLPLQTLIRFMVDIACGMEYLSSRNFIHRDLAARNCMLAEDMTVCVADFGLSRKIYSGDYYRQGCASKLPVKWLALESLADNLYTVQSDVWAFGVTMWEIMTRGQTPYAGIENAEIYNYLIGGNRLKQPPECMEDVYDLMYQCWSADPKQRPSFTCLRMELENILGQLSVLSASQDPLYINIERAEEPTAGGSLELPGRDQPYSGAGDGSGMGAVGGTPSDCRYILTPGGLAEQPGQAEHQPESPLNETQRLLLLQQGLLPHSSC
# [2] = biological target: Tyrosine-protein kinase Yes (Homo sapiens) (UniProt P07947); conditions: at 0.1 µM
# [3] = biological target: Tyrosine-protein kinase Yes (Homo sapiens) (UniProt P07947); conditions: at 1 µM
# [4] = biological target: T2, Tyrosine-protein kinase ZAP-70 (Homo sapiens) (UniProt P43403); conditions: at 0.1 µM
# T2 sequence (whole entry): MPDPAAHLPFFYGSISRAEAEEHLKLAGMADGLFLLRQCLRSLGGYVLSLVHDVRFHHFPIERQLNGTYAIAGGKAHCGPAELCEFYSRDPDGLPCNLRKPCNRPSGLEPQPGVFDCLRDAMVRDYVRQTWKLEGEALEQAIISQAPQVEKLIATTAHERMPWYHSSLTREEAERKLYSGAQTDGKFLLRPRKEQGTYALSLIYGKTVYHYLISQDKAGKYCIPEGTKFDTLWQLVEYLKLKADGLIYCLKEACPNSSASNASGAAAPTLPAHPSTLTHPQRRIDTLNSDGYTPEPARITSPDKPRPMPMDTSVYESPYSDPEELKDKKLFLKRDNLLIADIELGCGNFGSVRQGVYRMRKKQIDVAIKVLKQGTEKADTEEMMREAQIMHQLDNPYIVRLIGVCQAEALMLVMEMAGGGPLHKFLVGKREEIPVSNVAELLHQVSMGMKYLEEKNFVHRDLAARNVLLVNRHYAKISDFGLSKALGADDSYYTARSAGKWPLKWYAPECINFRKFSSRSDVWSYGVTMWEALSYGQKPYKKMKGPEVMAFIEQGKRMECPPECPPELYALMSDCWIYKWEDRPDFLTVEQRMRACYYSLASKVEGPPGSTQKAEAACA
# [5] = biological target: T2, Tyrosine-protein kinase ZAP-70 (Homo sapiens); conditions: at 1 µM
# [6] = biological target: Serine/threonine-protein kinase B-raf (Homo sapiens) (UniProt P15056); conditions: at 0.1 µM
# [7] = biological target: Serine/threonine-protein kinase B-raf (Homo sapiens) (UniProt P15056); conditions: at 1 µM
# [8] = system: Serine/threonine-protein kinase B-raf (Homo sapiens), P15056 [V600E]; conditions: at 0.1 µM
# [9] = system: Serine/threonine-protein kinase B-raf (Homo sapiens), P15056 [V600E]; conditions: at 1 µM
# [10] = biological target: RAF proto-oncogene serine/threonine-protein kinase (Homo sapiens) (UniProt P04049); conditions: at 0.1 µM
# [11] = biological target: RAF proto-oncogene serine/threonine-protein kinase (Homo sapiens) (UniProt P04049); conditions: at 1 µM
# [12] = biological target: T3, Interleukin-1 receptor-associated kinase 4 (Homo sapiens) (UniProt Q9NWZ3); conditions: at 0.1 µM
# T3 sequence (whole entry): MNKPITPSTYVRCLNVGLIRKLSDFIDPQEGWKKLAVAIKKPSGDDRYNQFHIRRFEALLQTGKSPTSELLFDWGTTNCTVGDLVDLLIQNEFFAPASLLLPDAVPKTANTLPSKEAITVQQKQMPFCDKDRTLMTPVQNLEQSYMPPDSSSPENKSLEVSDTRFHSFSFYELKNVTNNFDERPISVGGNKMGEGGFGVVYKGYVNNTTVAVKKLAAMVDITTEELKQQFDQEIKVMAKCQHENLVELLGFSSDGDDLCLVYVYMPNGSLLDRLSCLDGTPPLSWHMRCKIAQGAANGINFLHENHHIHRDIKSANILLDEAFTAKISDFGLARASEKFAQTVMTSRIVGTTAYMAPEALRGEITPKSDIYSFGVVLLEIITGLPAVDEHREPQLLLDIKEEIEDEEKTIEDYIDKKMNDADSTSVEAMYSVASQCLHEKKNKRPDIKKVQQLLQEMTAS
# [13] = biological target: T3, Interleukin-1 receptor-associated kinase 4 (Homo sapiens); conditions: at 1 µM
# [14] = biological target: Leucine-rich repeat serine/threonine-protein kinase 2 (Homo sapiens) (UniProt Q5S007); conditions: at 0.1 µM
# [15] = biological target: Leucine-rich repeat serine/threonine-protein kinase 2 (Homo sapiens) (UniProt Q5S007); conditions: at 1 µM
# [16] = system: Leucine-rich repeat serine/threonine-protein kinase 2 (Homo sapiens), Q5S007 [G2019S]; conditions: at 0.1 µM
# [17] = system: Leucine-rich repeat serine/threonine-protein kinase 2 (Homo sapiens), Q5S007 [G2019S]; conditions: at 1 µM
# Sequence of Leucine-rich repeat serine/threonine-protein kinase 2 (Homo sapiens), Q5S007 [G2019S] (Q5S007 whole entry G2019S): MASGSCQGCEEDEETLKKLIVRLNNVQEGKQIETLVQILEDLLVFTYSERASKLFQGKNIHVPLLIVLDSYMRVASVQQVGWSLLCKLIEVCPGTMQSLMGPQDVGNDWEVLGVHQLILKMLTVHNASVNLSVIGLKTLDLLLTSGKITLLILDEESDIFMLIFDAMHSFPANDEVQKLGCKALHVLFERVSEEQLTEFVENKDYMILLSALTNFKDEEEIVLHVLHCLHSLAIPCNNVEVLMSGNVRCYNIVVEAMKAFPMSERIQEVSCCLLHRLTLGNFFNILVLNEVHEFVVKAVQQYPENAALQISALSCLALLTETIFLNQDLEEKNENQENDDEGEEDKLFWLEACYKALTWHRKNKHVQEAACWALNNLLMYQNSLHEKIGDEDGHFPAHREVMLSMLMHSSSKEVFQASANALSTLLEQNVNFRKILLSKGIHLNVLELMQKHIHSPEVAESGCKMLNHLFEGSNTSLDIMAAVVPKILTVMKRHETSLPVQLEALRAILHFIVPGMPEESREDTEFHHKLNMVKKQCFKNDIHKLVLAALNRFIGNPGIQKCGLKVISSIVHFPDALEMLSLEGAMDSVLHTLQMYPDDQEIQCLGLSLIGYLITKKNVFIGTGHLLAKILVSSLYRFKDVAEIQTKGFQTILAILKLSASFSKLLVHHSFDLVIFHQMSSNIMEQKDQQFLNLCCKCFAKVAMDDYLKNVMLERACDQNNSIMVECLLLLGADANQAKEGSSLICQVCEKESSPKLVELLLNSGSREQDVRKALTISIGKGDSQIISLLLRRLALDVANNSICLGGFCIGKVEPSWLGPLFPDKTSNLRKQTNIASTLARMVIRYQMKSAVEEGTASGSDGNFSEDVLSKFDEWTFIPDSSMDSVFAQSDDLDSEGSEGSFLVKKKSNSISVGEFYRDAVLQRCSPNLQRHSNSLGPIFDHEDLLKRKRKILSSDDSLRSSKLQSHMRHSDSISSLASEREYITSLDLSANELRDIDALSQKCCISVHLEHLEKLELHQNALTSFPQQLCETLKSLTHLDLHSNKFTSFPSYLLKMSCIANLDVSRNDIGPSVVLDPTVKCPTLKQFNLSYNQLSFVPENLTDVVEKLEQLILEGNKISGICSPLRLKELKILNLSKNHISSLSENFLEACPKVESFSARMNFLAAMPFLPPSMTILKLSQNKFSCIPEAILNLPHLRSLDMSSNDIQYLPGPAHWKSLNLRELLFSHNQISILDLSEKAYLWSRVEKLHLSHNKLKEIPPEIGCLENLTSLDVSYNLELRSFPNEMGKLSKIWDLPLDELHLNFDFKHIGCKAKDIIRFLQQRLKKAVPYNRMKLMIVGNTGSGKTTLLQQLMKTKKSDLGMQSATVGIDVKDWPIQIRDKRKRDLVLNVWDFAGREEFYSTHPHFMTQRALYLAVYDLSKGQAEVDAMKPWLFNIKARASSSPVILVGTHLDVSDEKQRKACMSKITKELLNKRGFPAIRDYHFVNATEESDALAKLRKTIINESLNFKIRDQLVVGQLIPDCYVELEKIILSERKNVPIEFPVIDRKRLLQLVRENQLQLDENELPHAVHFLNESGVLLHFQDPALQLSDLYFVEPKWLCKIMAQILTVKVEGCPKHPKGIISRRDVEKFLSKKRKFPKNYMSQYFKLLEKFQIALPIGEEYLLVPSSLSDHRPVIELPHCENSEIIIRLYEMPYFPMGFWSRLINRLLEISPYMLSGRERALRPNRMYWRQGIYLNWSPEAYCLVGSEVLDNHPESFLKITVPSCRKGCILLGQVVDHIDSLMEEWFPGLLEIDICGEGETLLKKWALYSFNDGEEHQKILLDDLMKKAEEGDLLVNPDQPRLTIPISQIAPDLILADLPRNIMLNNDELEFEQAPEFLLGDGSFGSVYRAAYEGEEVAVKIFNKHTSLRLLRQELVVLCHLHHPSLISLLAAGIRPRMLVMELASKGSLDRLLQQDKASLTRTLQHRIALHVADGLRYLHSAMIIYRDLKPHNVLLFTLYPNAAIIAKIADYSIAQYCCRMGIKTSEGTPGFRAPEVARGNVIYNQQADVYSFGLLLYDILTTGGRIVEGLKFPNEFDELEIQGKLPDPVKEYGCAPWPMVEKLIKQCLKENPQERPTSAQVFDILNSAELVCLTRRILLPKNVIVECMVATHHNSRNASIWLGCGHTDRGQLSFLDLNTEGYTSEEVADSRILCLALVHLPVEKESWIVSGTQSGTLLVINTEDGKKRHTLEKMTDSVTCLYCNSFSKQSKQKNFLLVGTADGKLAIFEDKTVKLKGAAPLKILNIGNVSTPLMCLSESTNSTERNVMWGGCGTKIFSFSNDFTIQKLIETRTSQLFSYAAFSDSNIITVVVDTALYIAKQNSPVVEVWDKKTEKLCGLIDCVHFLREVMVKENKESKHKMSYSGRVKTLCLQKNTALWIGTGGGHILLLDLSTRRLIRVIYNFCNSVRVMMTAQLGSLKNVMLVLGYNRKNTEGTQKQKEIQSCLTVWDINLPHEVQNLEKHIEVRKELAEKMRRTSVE
# Sequence of Tyrosine-protein kinase Yes (Homo sapiens) (P07947 2-543 limits assumed): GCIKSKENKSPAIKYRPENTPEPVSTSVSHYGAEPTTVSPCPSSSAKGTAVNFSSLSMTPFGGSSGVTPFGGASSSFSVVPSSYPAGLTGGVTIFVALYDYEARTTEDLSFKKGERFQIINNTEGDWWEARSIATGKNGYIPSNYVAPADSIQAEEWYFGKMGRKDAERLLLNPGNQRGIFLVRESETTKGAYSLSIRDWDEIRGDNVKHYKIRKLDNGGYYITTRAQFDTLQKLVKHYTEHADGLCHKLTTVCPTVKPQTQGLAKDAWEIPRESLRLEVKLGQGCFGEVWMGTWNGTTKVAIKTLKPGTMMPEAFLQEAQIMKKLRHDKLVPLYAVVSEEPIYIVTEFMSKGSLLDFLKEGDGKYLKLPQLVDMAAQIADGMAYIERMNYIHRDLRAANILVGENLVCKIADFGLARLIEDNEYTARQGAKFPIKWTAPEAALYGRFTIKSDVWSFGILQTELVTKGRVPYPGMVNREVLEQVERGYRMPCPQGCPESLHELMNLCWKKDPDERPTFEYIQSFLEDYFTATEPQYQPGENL
# Sequence of RAF proto-oncogene serine/threonine-protein kinase (Homo sapiens) (P04049 whole entry): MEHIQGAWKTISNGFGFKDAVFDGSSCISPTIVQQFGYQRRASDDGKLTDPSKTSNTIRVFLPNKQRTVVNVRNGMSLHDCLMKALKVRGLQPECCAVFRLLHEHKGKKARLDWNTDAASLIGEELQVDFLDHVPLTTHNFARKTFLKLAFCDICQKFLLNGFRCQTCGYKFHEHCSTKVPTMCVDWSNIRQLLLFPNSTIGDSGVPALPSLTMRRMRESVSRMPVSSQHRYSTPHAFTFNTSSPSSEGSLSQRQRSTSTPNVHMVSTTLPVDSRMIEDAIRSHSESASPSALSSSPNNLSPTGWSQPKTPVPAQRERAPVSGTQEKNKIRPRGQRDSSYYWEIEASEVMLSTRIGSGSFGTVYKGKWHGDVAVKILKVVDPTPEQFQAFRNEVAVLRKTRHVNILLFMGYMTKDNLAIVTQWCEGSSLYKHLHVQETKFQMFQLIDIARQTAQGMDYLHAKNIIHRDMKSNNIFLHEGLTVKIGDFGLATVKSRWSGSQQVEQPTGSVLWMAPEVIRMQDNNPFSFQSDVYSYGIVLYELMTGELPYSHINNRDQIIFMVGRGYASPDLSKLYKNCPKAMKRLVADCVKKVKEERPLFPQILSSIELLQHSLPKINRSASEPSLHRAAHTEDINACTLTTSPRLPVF
# Sequence of Serine/threonine-protein kinase B-raf (Homo sapiens) (P15056 whole entry): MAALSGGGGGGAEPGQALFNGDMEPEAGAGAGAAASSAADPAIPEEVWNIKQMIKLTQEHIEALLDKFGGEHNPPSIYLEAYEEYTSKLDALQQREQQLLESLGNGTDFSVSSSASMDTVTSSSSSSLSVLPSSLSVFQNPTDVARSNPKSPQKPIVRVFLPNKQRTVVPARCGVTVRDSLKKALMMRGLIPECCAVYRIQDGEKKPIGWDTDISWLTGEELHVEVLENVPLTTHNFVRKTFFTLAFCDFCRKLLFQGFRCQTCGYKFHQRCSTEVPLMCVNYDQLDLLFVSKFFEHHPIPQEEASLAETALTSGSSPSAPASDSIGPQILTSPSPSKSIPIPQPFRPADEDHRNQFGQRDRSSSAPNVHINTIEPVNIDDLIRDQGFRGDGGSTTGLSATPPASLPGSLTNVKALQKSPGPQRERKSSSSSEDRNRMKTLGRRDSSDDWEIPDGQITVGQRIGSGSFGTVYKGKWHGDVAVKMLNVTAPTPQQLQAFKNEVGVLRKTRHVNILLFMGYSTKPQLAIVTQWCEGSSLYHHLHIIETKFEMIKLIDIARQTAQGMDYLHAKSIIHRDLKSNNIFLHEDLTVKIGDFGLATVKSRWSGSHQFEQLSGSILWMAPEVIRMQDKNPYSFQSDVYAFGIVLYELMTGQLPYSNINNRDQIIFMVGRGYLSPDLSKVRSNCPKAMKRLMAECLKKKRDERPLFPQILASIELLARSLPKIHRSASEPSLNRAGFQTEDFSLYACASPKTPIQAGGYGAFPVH
# Sequence of Leucine-rich repeat serine/threonine-protein kinase 2 (Homo sapiens) (Q5S007 whole entry): as the sequence (Q5S007 whole entry G2019S) above, with S2019G counted along it
# Sequence of Serine/threonine-protein kinase B-raf (Homo sapiens), P15056 [V600E] (P15056 whole entry V600E): as the sequence (P15056 whole entry) above, with V600E counted along it
Compound,inhibition [1] [%],inhibition [2] [%],inhibition [3] [%],inhibition [4] [%],inhibition [5] [%],inhibition [6] [%],inhibition [7] [%],inhibition [8] [%],inhibition [9] [%],inhibition [10] [%],inhibition [11] [%],inhibition [12] [%],inhibition [13] [%],inhibition [14] [%],inhibition [15] [%],inhibition [16] [%],inhibition [17] [%]
COc1cc(Nc2nccc(-c3cnn4ncccc34)n2)cc(OC)c1,14.9,9.16,39.8,4.5,14.2,3.83,28.9,4.91,28.7,-0.8,10.1,5.71,18.6,18.7,24.4,22.1,62.9
O=C1Nc2ccccc2/C1=C/Nc1ccc2[nH]c(=O)[nH]c2c1,21.6,6.92,27.2,3.11,7.45,9.63,10.4,8.7,8.75,0.68,-0.47,2.93,2.88,3.06,14.1,6.22,35
Cc1ccc(NC(=O)CC2CC2)cc1-c1ccc(C(=O)NCC2CC2)cc1,4.65,1.53,2.46,-0.2,2.11,4.43,6.22,4.33,4.96,3.39,2.03,-2.97,2.2,2.09,7.62,3.23,6.82
OCc1ccc(-c2nc(-c3ccccn3)c(-c3ccc4c(c3)OCO4)[nH]2)cc1,1.02,1.58,-0.01,1.4,0.81,5.65,7.13,6.24,7.48,-1.74,-7.97,-4.02,2.42,4.19,6.97,5.62,9.65
COc1cccc(-n2ncc3c(N/N=C/c4ccc(C)cc4)ncnc32)c1,4.49,4.03,13.8,3.63,11,7.21,11.2,4.78,6.08,7.72,0.4,2.16,4.05,10.2,18.8,11.3,27.9
CN(C)C(=O)O[C@@H]1CN[C@@H](C#Cc2cc3ncnc(Nc4ccc(OCc5cccc(F)c5)c(Cl)c4)c3s2)C1,-0.16,3.49,5.24,0.96,2.42,0.07,3.2,0.85,3.23,-2.83,–,2.83,0.5,0.07,0.34,1.22,4.14
CCn1c(-c2nonc2N)nc2c(C#CC(C)(C)O)nc(OCCNC)cc21,3.31,3.64,3.28,1.77,1.49,6.22,7.65,3.6,3.03,0.76,0.54,2.16,3.06,-2.14,0.49,-0.46,2.51
FC(F)(F)c1ccc(-c2nn3ncccc3c2-c2ccnc(Nc3ccc4c(c3)OCCO4)n2)cc1,5.58,30,83.3,5.79,5.21,-1.63,-1.17,-1.85,-1.18,-0.32,-0.8,5.37,1.44,4.63,8.46,6.21,10.1
COC(=O)c1cncc(/C=C/c2c(C)cc(O)cc2C)c1,7.16,4.43,18.8,2.93,-0.01,6.07,9.71,5.41,8.24,1.93,-7.11,-4.61,1.8,1.53,6.87,2.83,9.71
O=C1Nc2ccc(-c3cccnc3)cc2C1=Cc1cc(Br)c(O)c(Br)c1,9.95,2.64,5.79,–,-8.3,8.77,18.3,8.84,18.1,-2.68,21.8,-1.88,4.22,23.2,22.3,47.2,61.3
CN(c1ccc(NC(=O)Nc2ccc(OC(F)(F)F)cc2)cc1)c1ccnc(Nc2cccc(S(N)(=O)=O)c2)n1,27.2,15.5,65.2,-0.16,3.87,5.02,22.7,4.82,18,-2.25,-4.06,1.26,2.86,4.25,27.6,3.86,17.2
Cc1nc(-c2ccccc2)n2nc(NCCCN3CCOCC3)ncc12,2.63,0.53,6.58,0.35,0.63,3.54,7.13,4.13,4.57,8.88,3.81,1.72,1.58,0.1,5.23,2.23,6.32
Cc1ccc(Nc2ccnc(Nc3cccc(C(N)=O)c3)n2)cc1O,55,33.5,78.5,-1.9,6.83,6.53,10.4,5.95,8.26,6.98,4.38,-2.94,6.55,0.74,9.44,2.08,26.1
C[C@@H](Oc1cc(-n2cnc3ccc(OC[C@@H](O)CO)cc32)sc1C(N)=O)c1ccccc1Cl,1.84,-2.39,4.27,-0.38,-0.42,-1.12,-0.85,-2.35,0.01,-4.77,5.77,1.29,-0.05,3.25,17.3,5.39,28.7
CC(C)c1ccc2c(c1)NC(=O)/C2=N/Nc1ccc(S(N)(=O)=O)cc1,2.75,2.45,9.19,-0.31,1.5,-0.82,-1.25,0.24,-0.56,-2.32,-0.41,0.36,0.49,-0.37,9.75,2.27,11.5
